Test results as given in PubChem BioAssay (NCI).
Compounds without any hit were thinned out: in the full panel of roughly 83,000, 20% have a hit.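 A percent growth of 40 corresponds to 60% growth inhibition; 0 means no net growth; -100 means all cells died. Active threshold: below 10.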 Unmarked numbers belong to inactive results. Calls of active or inactive are those of the source.

What was measured:
Assay in all cases: NCI-60 one-dose screen, 48 h (100 = growth as untreated, 0 = no growth, -100 = all killed)
Settings in all cases: 10 µM
NCI-H23 lung = system: NCI-H23 lung
NCI-H226 lung = system: NCI-H226 lung
NCI-H322M lung = system: NCI-H322M lung
HOP-62 NSCLC = system: HOP-62 NSCLC
NCI-H460 lung = system: NCI-H460 lung
HOP-92 NSCLC = system: HOP-92 NSCLC
NCI-H522 lung = system: NCI-H522 lung
A549/ATCC NSCLC = system: A549/ATCC NSCLC
786-0 renal = system: 786-0 renal
COLO 205 colon = system: COLO 205 colon
DU-145 prostate = system: DU-145 prostate
K-562 leukemia = system: K-562 leukemia
MALME-3M melanoma = system: MALME-3M melanoma
MDA-MB-231 breast = system: MDA-MB-231 breast
RXF 393 renal = system: RXF 393 renal
SF-268 CNS = system: SF-268 CNS
SF-295 CNS = system: SF-295 CNS
SF-539 CNS = system: SF-539 CNS
UACC-257 melanoma = system: UACC-257 melanoma
M14 melanoma = system: M14 melanoma

| Structure (SMILES) | growth (NCI-H23 lung) | growth (NCI-H226 lung) | growth (NCI-H322M lung) | growth (HOP-62 NSCLC) | growth (NCI-H460 lung) | growth (HOP-92 NSCLC) | growth (NCI-H522 lung) | growth (A549/ATCC NSCLC) | growth (786-0 renal) | growth (COLO 205 colon) | growth (DU-145 prostate) | growth (K-562 leukemia) | growth (MALME-3M melanoma) | growth (MDA-MB-231 breast) | growth (RXF 393 renal) | growth (SF-268 CNS) | growth (SF-295 CNS) | growth (SF-539 CNS) | growth (UACC-257 melanoma) | growth (M14 melanoma) |
| --- | --- | --- | --- | --- | --- | --- | --- | --- | --- | --- | --- | --- | --- | --- | --- | --- | --- | --- | --- | --- |
| COc1ccc(-c2ccc(-c3ccc(C(=N)N)c(F)c3)s2)cc1 | -81.9% (active) | -41% (active) | -91.5% (active) | -75.7% (active) | -84.2% (active) | -87.8% (active) | -76.5% (active) | -81.9% (active) | -82.5% (active) | -71.1% (active) | -97.8% (active) | -70.2% (active) | -62% (active) | -89% (active) | -80.4% (active) | -89.8% (active) | -87.5% (active) | -93.7% (active) | -87.1% (active) | -83.5% (active) |
| O=C1CC[C@@H](C(=O)N[C@H]2CSSC[C@@H](C(=O)NCCc3ccccc3)NC(=O)[C@H](Cc3ccccc3)NC(=O)[C@@H]3CCCN3C(=O)[C@@H]3CCCN3C2=O)N1 | 92.7% | 87.5% | 115% | 55.1% | 101% | 94.6% | 96.2% | 86.2% | 99% | 119% | 110% | 90.6% | 110% | 90.1% | 103% | 106% | 98.8% | 94.2% | 99.1% | 97.8% |
| Cn1c([N+](=O)[O-])cnc1C=C1C(=O)c2ccccc2C1=O | 53.7% | 81.7% | 72.7% | 74.7% | 68.9% | 20.4% | 3.27% (active) | 65.6% | 41.1% | 42.3% | 46.5% | 15.8% | 42.5% | 45.6% | 4.59% (active) | 17.7% | 110% | 17.7% | 37.4% | 19.3% |
| O=C(Nc1cccc(Cl)c1)OCC(COC(=O)Nc1cccc(Cl)c1)(COC(=O)Nc1cccc(Cl)c1)[N+](=O)[O-] | 22.9% | 66.4% | 45.8% | 41.8% | 17.9% | 18.6% | 27.4% | 26.2% | 32.8% | 35.5% | 44.2% | 26.4% | 59% | 40.3% | 57.1% | 35.4% | 20.8% | 59.5% | 52.3% | 24.4% |
| COc1ccc(OC)c([N+](=O)[O-])c1C=O | 107% | 92% | 101% | 78.2% | 108% | 91.1% | 76.9% | 101% | 110% | 124% | 116% | 42.4% | 108% | 107% | 80.6% | 109% | 93.7% | 105% | 84.1% | 108% |
| COc1ccc(C2C=C(c3ccc(Cl)cc3)N=C3SC=CN32)c(Br)c1 (stereo not given) | 71.6% | 81.4% | 112% | 87.3% | 76.7% | 76.2% | 65.5% | 56.8% | 89.6% | 70.4% | 97% | 66.1% | 106% | 47.7% | 69.8% | 71.2% | 55.6% | 91.1% | 83.2% | 78.6% |
| CCOC(=O)CNC(=O)Nc1ccc(Oc2ccc(NC(=O)NCC(=O)OCC)cc2)cc1 | 104% | 98.8% | 96.3% | 96.1% | 101% | 92.2% | 96.2% | 90.6% | 105% | 105% | 112% | 105% | 102% | 108% | 91.6% | 104% | 93% | 86.7% | 96.2% | 101% |
| CN(C)c1ccc2c(c1)OC(N)=C(C#N)C2c1ccc2c(c1)CCCN2C (stereo not given) | 33.3% | 37.3% | 52.3% | 31.7% | 12.4% | 47.1% | -26.4% (active) | 27.5% | 43.7% | -10.2% (active) | 25.7% | 16.5% | 67.8% | 38.6% | 8.31% (active) | 49.4% | -14.4% (active) | -2.99% (active) | 54.7% | 2.75% (active) |
| O/N=C1\CCC2CCCCC2C1 (stereo not given) | 103% | 103% | 106% | 108% | 103% | 82.9% | 93.4% | 96.6% | 105% | 114% | 113% | 106% | 98.2% | 114% | 104% | 103% | 93.6% | 88.8% | 107% | 102% |
| c1ccc(CNc2nc(Nc3ccc(-c4nc5ccccc5[nH]4)cc3)c3cn[nH]c3n2)cc1 | 14.5% | 39.6% | 28.6% | -17.4% (active) | 4.06% (active) | 14.7% | -45.7% (active) | 4.29% (active) | -78.4% (active) | -60.1% (active) | 25.5% | -17% (active) | -23.5% (active) | -11.1% (active) | -68.3% (active) | 22.1% | -44.5% (active) | 1.69% (active) | -33.3% (active) | -34.6% (active) |
| COc1ccc(/C=C2\SC(=S)N(CCCN3CCOCC3)C2=O)c(OC)c1 | 98.9% | -99.3% (active) | 111% | 125% | 105% | 87.1% | 79.7% | 102% | 106% | 108% | 100% | 83.8% | 118% | 96.9% | 108% | 104% | 107% | 104% | 102% | 95.6% |
| CC(=O)OCC(COC(C)=O)(COC(C)=O)COC(C)=O | 102% | 93.5% | 99.5% | 102% | 104% | 105% | 99.4% | 111% | 112% | 109% | 103% | 95.4% | 94.6% | 105% | 104% | 94.7% | 103% | 111% | 103% | 108% |
| CCc1nn2c(-c3cc(OC)c(OC)c(OC)c3)c(-c3cc(OC)c(OC)c(OC)c3)nc2s1 | 87.9% | 92% | 81.6% | 40.8% | 97.1% | -15.2% (active) | 46% | 86% | 58.6% | 94.9% | 88.1% | 85.7% | 47.5% | 58.9% | 38.8% | 45.9% | 61.4% | 59.6% | 108% | 89.5% |
| C/C=C\COc1cc(C)c(Cl)cc1Cl | 111% | 87.5% | 104% | 109% | 103% | 85.5% | 119% | 91.8% | 108% | 107% | 111% | 114% | 95.9% | 111% | 96.2% | 114% | 99% | 104% | 92% | 112% |
| COc1nc2c(c(=O)[nH]1)C(c1ccc(Oc3ccnc4cc(Cl)ccc34)c(OC)c1)C=C(c1cc(OC)c(OC)c(OC)c1)N2 (stereo not given) | 95.3% | 96.6% | 95.2% | 116% | 102% | 82.1% | 93.3% | 101% | 95% | 102% | 95.1% | 87.8% | 109% | 80.8% | 106% | 103% | 99.1% | 108% | 92.2% | 98.8% |
| CCCCCCCCCCCCCC[n+]1ccccc1 | -11.7% (active) | -19% (active) | 16.9% | -62% (active) | -44.8% (active) | -50.8% (active) | -66.9% (active) | -55.8% (active) | -53.5% (active) | -93% (active) | -48.6% (active) | 0.808% (active) | -50.8% (active) | -62.6% (active) | -69.6% (active) | -37.3% (active) | -89.8% (active) | -30.7% (active) | -70.8% (active) | -33.5% (active) |
